Bioassay records as filed in PubChem BioAssay.
TWEAK-Fn14 inh – TWEAK-Fn14 signaling inhibition; TWEAK-stimulated Fn14 reporter cells, luciferase luminescence, 8 h; 360,000 tested, 2% active; inhibition, % at 10 µM; in the data active = inhibition above about 50%
KKLEB tox – counter-screen for CF NF-kB inhibitors: cytotoxicity; KKLEB CF airway cells viability, ATPlite luminescence, overnight; hits give low values; cells stimulated with P. aeruginosa culture filtrate; activity change (cytotoxicity), % at 5 µM; 360,000 tested, 0.36% active;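 active = corrected activity change at or below -50% at 5 µM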
Peg3 prom inh – inhibitors of Peg3 promoter; AID 588405; 360,000 tested, 1.7% active; HeLa PEG-Prom luciferase reporter, luminescence, overnight; inhibition, % at 20 µM;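 active = inhibition of at least 50% at 20 µM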
CF NFkB block – cystic fibrosis NF-kB activation inhibition; KKLEB NF-kB-GFP reporter, PAF-induced, GFP fluorescence overnight; inhibition, % at 5 µM; 360,000 tested, 0.86% active;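 active = at least 50% inhibition at 5 µM, scaled per plate between neutral and stimulator controls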;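 note: PAF is a Pseudomonas aeruginosa culture filtrate used as stimulus; plate controls were PAF-stimulated DMSO wells for no effect and unstimulated DMSO wells for full effect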
TROY signal inh – blocks TROY-dependent signaling in reporter cells; 360,000 tested, 0.98% active; AID 1347056; inhibition, % at 10 µM; Q293 LMP1-TROYcd NF-kB luciferase reporter, 4 h;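 active = compounds whose plate-normalised and pattern-corrected inhibition of the luciferase reporter signal at the single screening dose is 50% or more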
HIF-2a block – HIF-2a inhibition; 786-0 RCC cells HIF-2a reporter, luciferase luminescence, overnight; inhibition, % at 18.8 µM; 360,000 tested, 0.72% active; AID 624352;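 active = inhibition of the luminescence signal of 40% or more relative to plate controls, in a single-dose primary screen at 18.75 µM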
Starred values were filed as active, the others as inactive; / = not tested or not shown. Rows were chosen to be rich in hits. Some 3.9% of all compounds tested hit in one or more screens of this group.

SMILES | TWEAK-Fn14 inh | KKLEB tox | Peg3 prom inh | CF NFkB block | TROY signal inh | HIF-2a block
Cc1ccc(C(=O)Nc2nc3ccccc3s2)s1 | 69.1* | -2.1 | -181.4 | -40.1 | 10.4 | -290.3
COc1cc(OC)c(C#N)c(S(=O)(=O)Cc2ccccc2)c1 | -0.2 | -7.6 | 5.5 | 6.2 | -5.0 | 6.9
Cc1cc(C)n(CCCN2CCC(C(=O)Nc3cccc(-c4cccc(F)c4)c3)CC2)n1 | -13.6 | -12.1 | 69.4* | 13.5 | 5.2 | 9.8
CCc1ccc(CN(C)Cc2nc(Cc3ccc(OC)c(OC)c3)no2)nc1 | -9.6 | -2.4 | 7.7 | 10.0 | 21.4 | 11.9
N#Cc1ccccc1OCC(=O)NNC(=O)c1ccncc1 | 5.4 | -8.9 | 3.9 | -6.0 | -5.8 | -0.2
CCN(CC)c1ccc(C(=O)NC(=S)Nc2cc(S(=O)(=O)N3CCOCC3)ccc2-n2cncn2)cc1 | 0.0 | -70.8* | 7.8 | 30.8 | 4.2 | 18.0
CC1CC(=O)N(c2ccc(NCCc3ccc(O)cc3)c([N+](=O)[O-])c2)C1=O (centres undefined) | 48.7 | -8.9 | -13.7 | 1.8 | 17.7 | -2.6
Nc1nc(N)c2cc(Sc3cccc(C(F)(F)F)c3)ccc2n1 | 6.3 | -18.4 | 106.6* | 37.5 | 32.6 | 26.6
CC(C)(C)c1nn(-c2ccccc2)c2[nH]c(=O)c(CNc3ccc4c(c3)OCCO4)cc12 | 96.2* | 15.5 | -18.8 | 57.0* | 82.3* | -28.1
Cc1ccc(S(=O)(=O)c2nc(-c3ccccc3)oc2N2CCCC2)cc1 | 0.5 | -3.5 | -0.6 | 1.2 | -14.3 | -11.5
Cc1c(C(=O)NCc2ccc3c(c2)OCO3)oc2ccc(S(=O)(=O)N3CCC(C)CC3)cc12 | 59.0* | -10.8 | 36.0 | -0.8 | 17.2 | 21.3
O=C(Nc1ccc(Cl)cn1)c1cccnc1 | -5.6 | -4.0 | -39.3 | -0.1 | -15.2 | -74.9
N=c1cc(C2(O)CCCCC2)n2c(nc3ccccc32)s1 | 64.0* | -5.9 | -144.7 | -5.4 | 27.3 | -54.4
COc1ccc(C(=O)NCC(=O)N2CCN(C(=O)c3ccco3)CC2)cc1OC | 9.6 | 13.5 | -5.1 | -11.2 | -3.8 | -0.2
Cc1ccc(C2CC(c3ccccc3)=NN2c2ccc(S(N)(=O)=O)cc2)cc1 (centres undefined) | 30.7 | 24.4 | 11.7 | 29.5 | 13.5 | 0.9
CC(C(=O)NC1CCCc2ccccc21)N1CCN(Cc2ccc3c(c2)OCO3)CC1 (centres undefined) | 8.3 | -4.4 | -1.2 | 3.2 | 58.1* | 3.6
CCN1CCCC1CNCC(=O)Nc1ccc(OC(F)(F)F)cc1 (centres undefined) | -8.8 | -2.6 | 5.9 | 2.9 | 3.6 | 7.8
COc1ccc2c(CC(=O)Nc3nc(C)cs3)coc2c1 | 4.9 | -12.6 | -72.6 | 5.7 | -13.6 | -62.4
CCCCn1c(N)c(N(CCOC)C(=O)CSCc2ccc(C)cc2)c(=O)[nH]c1=O | -9.7 | 12.5 | -8.3 | -0.8 | 16.2 | 0.2
Cc1ccccc1CS(=O)(=O)c1ccc(C(=O)N2CCC(C)CC2)cc1[N+](=O)[O-] | 56.5* | -12.5 | 30.0 | 18.3 | 2.5 | 13.0
Cc1ccccc1-c1cc2c(nn1)-c1ccccc1C2=O | 45.9 | -2.1 | -80.6 | -11.8 | 85.0* | -71.1
O=C(Cc1ccccc1)NC(Nc1ccccc1)C(Cl)(Cl)Cl (centres undefined) | -6.0 | -3.0 | 5.2 | 3.6 | 10.1 | 17.0
Cc1cc(C(=O)CSc2nc(N)cc(=O)[nH]2)c(C)n1CC1CCCO1 (centres undefined) | 11.1 | 1.2 | 4.5 | -8.0 | 4.8 | -4.6
CSc1sc(C(=O)NN)c2c1C(O)CCC2 (centres undefined) | 7.3 | 12.0 | 9.1 | -6.3 | 9.2 | 19.5
Cc1nc2ccccc2c(=O)n1/N=C/c1c(O)ccc2ccccc12 | 4.9 | 2.9 | 8.6 | 8.5 | -5.7 | -6.3
SMILES | TWEAK-Fn14 inh | KKLEB tox | Peg3 prom inh | CF NFkB block | TROY signal inh | HIF-2a block
Brc1ccc(COc2ncnc3ccccc23)cc1 | -11.7 | -11.3 | 11.0 | -10.1 | -17.8 | -0.5
COC(=O)c1ccc(CCc2cc(O)ccc2O)cc1 | 87.5* | -6.5 | -84.4 | 23.4 | 4.5 | 32.0
Cc1ccccc1NC1=NC(=S)N(c2ccccc2)C12CCCCC2 | 10.4 | 2.9 | 35.9 | -44.8 | 61.8* | 27.7
CCC(=O)N1CCN(c2ccc(Cl)cc2NC(=O)c2ccc([N+](=O)[O-])o2)CC1 | 9.2 | -11.7 | 18.8 | 6.1 | -4.8 | -6.9
Cc1cccc2nc(CSc3nnc4ccccn34)cn12 | 50.2* | 12.0 | -136.3 | -41.1 | -13.7 | -119.0
O=C(NCCc1ccccc1F)c1cccc2cccnc12 | -26.8 | 5.7 | -257.4 | -19.4 | -77.4 | -215.5
O=C(CCC(=O)OC(C(=O)c1ccccc1)c1ccccc1)Nc1ccccc1 (centres undefined) | 1.0 | -4.5 | 17.6 | 3.1 | -8.2 | 12.5
COC(=O)c1c(NC(=O)CCNCc2ccco2)sc2c1CCC2 | -31.4 | -5.0 | 4.9 | 5.7 | 0.5 | -3.0
CCCOc1ccc(/C=N/Nc2ccccc2[N+](=O)[O-])c(O)c1 | 98.2* | -1.5 | 26.4 | -16.3 | 90.5* | 5.0
O=C(Nc1ccccc1)c1ccc2c(c1)CCN2S(=O)(=O)c1ccccc1 | -0.8 | 15.7 | -17.9 | -17.6 | -0.5 | -42.1
O=C(Cc1cccs1)N1CCN=C1SCc1cccc(F)c1 | 81.4* | -3.4 | -12.4 | 15.4 | -3.8 | 11.7
Cc1ccc(NC(=O)c2ccc(Nc3c([N+](=O)[O-])cc([N+](=O)[O-])cc3[N+](=O)[O-])cc2)cc1 | 94.1* | 23.1 | 32.2 | -84.9 | 66.2* | 21.9
Cc1ccc(S(=O)(=O)N2CCOCC2)cc1NC(=O)Cn1nc(C)c([N+](=O)[O-])c1C | 1.0 | -10.8 | 3.4 | 5.5 | -3.2 | 21.0
Cc1cccc(CNC(=O)Nc2nnc([C@H]3C[C@H](O)[C@@H](CO)O3)s2)c1 | 14.4 | 14.5 | -3.9 | -11.7 | -23.1 | -5.7
O=C(Nc1nc2ccccc2s1)c1cnccn1 | 56.0* | 12.0 | -99.4 | -25.6 | 12.1 | -137.6
CCc1cc(C(=O)N2CCN(c3ncc(C(F)(F)F)cc3Cl)CC2)sc1C | 55.6* | -2.7 | 12.0 | -2.3 | 35.3 | -4.2
COc1ccc(S(=O)(=O)NC(=O)C2(C)CCN2C(=O)C2(c3ccccc3)CC2)cc1 (centres undefined) | 17.2 | -9.8 | 12.2 | -8.0 | -1.0 | 13.3
CCOC(=O)C1CCN(C(=O)COc2cc(C)c(Br)cc2C)CC1 | 91.2* | 1.9 | 0.8 | 7.5 | / | 5.9
Cc1cc(=O)oc2cc(O)cc(O)c12 | 32.1 | -10.2 | -3.4 | -8.8 | 4.0 | 5.0
CCCc1nc(NCCO)c(C#N)c2c1CCCC2 | 13.4 | 5.6 | 9.5 | 6.1 | -5.1 | 8.5
NC(=O)CC(NC(=O)Cc1ccc(Br)cc1)c1ccc(N2CCC(Br)CC2)c([N+](=O)[O-])c1 (centres undefined) | -3.6 | -14.8 | 26.7 | -28.3 | 17.9 | -7.7
CC(=O)Nc1cccc(Oc2ccc3c(c2)C(=O)N(CCC(=O)O)C3=O)c1 | 87.9* | -1.6 | -2.8 | -12.8 | / | -6.4
